The text below walks through data of ChEMBL document CHEMBL3988442, “University of Dundee, Small-Polar-MMV Screening Library” (2021).

Screen size: about 48,000 compounds; about 13,000 (27%) showed an effect of 50% or more. This is one part of the list.

The assay relates to Wolbachia pipientis. The experiment in a line: Anti-Wolbachia Cell-Based Screen. Details: scale not given: in the data most compounds retested in dose-response had high values. Type of assay: functional. Particulars: 5 µM.
Consider `CC(C)n1cnc(C2CN(C)c3ccc(C(=O)NCC4CC4)cc32)n1` (stereo not given), for which the “Percent Effect” value is recorded as -10.28%. The result for `COc1nc2c(cc1C(=O)N(C)Cc1noc3c1CCCC3)CCC2` reads -4.32%; that for `Cc1nc(C)n(C2CCCN(C(=O)c3sccc3C3CC3)C2)n1` (stereo not given), -8.521%.

For `Cn1cc(C(=O)NCC2CCN(C(=O)NC3CC3)CC2)cn1`, the “Percent Effect” value is listed as 82.18%.

In the case of `CC(C)c1nncn1CCNC(=O)c1ccc(Cl)cc1O`, the “Percent Effect” value came out at 126.8%. In the case of `CC(C)(C)n1ccc(C(=O)N2CCCC(c3ccc(C(=O)O)cc3)C2)c1` (stereo not given), the “Percent Effect” value was -5.053%. With `CCn1nc(C)c2ncnc(N(C)C)c21` the figure was 100.5%; with `CNc1cccc(C2CCCN(C(=O)c3ccn(C)n3)C2)n1` (stereo not given), 117.7%; with `Cc1ccccc1-c1noc(CN2CCC(N3CCNC3=O)CC2)n1`, 89.22%. The result for `COc1ccccc1CC1CCCN(CCN2CCOC2=O)C1` (stereo not given) reads -15.91%; that for `CCc1ccccc1OC1CN(C(=O)c2sccc2N)C1`, 9.804%; that for `O=C(COc1ccc(Cl)cc1)Nc1cnc(N2CCOCC2)nc1`, -3.73%. With `CS(=O)(=O)N1CCCC12CCN(Cc1ccoc1)CC2`, the “Percent Effect” value amounted to 99.65%. On to `Cc1n[nH]cc1CNCC1(c2ccc3c(c2)OCO3)CCOCC1.Cl`, for which the “Percent Effect” value worked out at 4.447%. With `c1cncc(CN2CCC(NCCc3ccc4c(c3)CCO4)CC2)c1` the figure was 11.75%; with `O=C(NCC1OCCc2cn(CC3CC3)nc21)c1ccsc1` (stereo not given), -6.452%; with `CN(C)CC1(O)CCN(C(=O)Cc2ccc3c(c2)CCCC3)C1` (stereo not given), 97.61%. Consider `Cc1cnn(CC2CN(CC(=O)N3CCc4ccccc43)CCO2)c1` (stereo not given), for which the “Percent Effect” value was found to be -2.09%.

In the case of `CNC(C(=O)OC)c1cc(F)ccc1F.Cl` (stereo not given), the “Percent Effect” value was determined as 100.3%. With `CCOCC(=O)N1CCn2cc(CN(C)Cc3ccco3)nc2C1` the figure was -7.292%; with `O=C(c1cnc(Nc2ccccc2)nc1)N1CCC(O)(CO)CC1`, -9.694%.

Consider `Cn1cc(C2CCCN2c2ncnc3[nH]ccc23)cn1` (stereo not given), for which the “Percent Effect” value was found to be -13.62%. For `CCn1nc(CNC(=O)C2CCCN(C(=O)COC)C2)c2ccccc21` (stereo not given), the “Percent Effect” value came to -19.96%. The result for `CC(=O)NCC(=O)N1CCC(C2CCN(Cc3ccc(Cl)cc3)C2)CC1` (stereo not given) reads -7.699%.

For `CN(C)CCCn1ccnc1C1CCN(c2cccc(C(=O)O)n2)CC1`, the “Percent Effect” value was -0.5716%. The result for `CN(C)CCNCC1COCc2c(-c3ccnn3C)nnn2C1` (stereo not given) reads 97.42%; that for `CN1CCC(c2nccnc2Nc2cnccn2)CC1`, 94.48%. With `CCOc1ccc(S(=O)(=O)NCCCc2ccc(N(C)C)cc2)cc1C` the figure was 28.94%. The result for `O=C(O)C(F)(F)F.O=C1N(CC2CC2)CCC12CCN(Cc1ccoc1)CC2` reads 112.5%.

Turning to `O=C(c1cc(=O)n(-c2ccccc2)[nH]1)N1CCCC(c2ccn[nH]2)C1` (stereo not given), the “Percent Effect” value was found to be 77.64%. The result for `CSCC1CCCN1CCc1ccncc1` (stereo not given) reads 7.935%; that for `Cc1cc(=O)[nH]c(-n2nc(C)c(CCC(=O)NCC(C)C)c2C)n1`, 133.4%. The result for `O=c1[nH]c2ccccc2cc1CNCCCN1CCOCC1` reads 102.3%; that for `COc1cccc(-c2n[nH]c3c2CN(C(=O)c2cc(C)n(C)n2)CC3)c1`, -0.6407%; that for `Cc1nc(CN(CCc2ccccc2)C2CCN(C)CC2)no1`, -15.44%.

Take `CS(=O)(=O)CCN1CC(c2ccccc2)(c2ccccc2)CCC1=O`: the “Percent Effect” value was -17.1%. The result for `CCC(CC)C(CNC(=O)Nc1ccc(OC)cc1)N1CCOCC1` (stereo not given) reads 4.336%. With `CN1CCCC1(CCCc1cccnc1)C(=O)NCc1nccn1C` (stereo not given) the figure was 97.51%. With `CNC(=O)c1ccc(OC)c(NCc2noc(-c3cccs3)n2)c1` the figure was -3.924%.

Take `O=C(NCc1nnc2n1CCCC2)N1CCc2sccc2C1`: the “Percent Effect” value worked out at 127.9%.

Turning to `CC(NCCN1CCN(C(=O)C2CCCC2)CC1)c1ccccn1` (stereo not given), the “Percent Effect” value is 4.295%. With `CCNC(=O)N1CCCCC1CCO` (stereo not given) the figure was -12.11%; with `COCCN(Cc1ccco1)Cc1nc(-c2ccccc2C)no1`, -8.039%; with `Cc1noc(C)c1CN1CCN(Cc2cccnc2)c2ncccc2C1.O=C(O)C(F)(F)F.O=C(O)C(F)(F)F.O=C(O)C(F)(F)F`, -12.75%. The result for `CSCCNC(=O)c1coc(COc2ccc(F)cc2)n1` reads -7.576%; that for `CN1Cc2ccccc2N(CC(O)C(F)(F)F)CCC1=O` (stereo not given), 95.04%. The result for `COC(=O)c1cc(OCC2CCC2)cc(C(=O)N[C@H]2CC[C@H](O)CC2)c1` reads -10.19%; that for `COc1ccccc1C(=O)Nc1ccc([C@@H](O)[C@H]2COCC(=O)N2)cc1`, -5.781%; that for `Cc1c(C(C)NC(=O)Nc2ccc(F)cc2F)cnn1C` (stereo not given), -7.694%.

Turning to `CN(C)C(=O)N1CCC[C@]2(C(=O)N(C)C)CN(c3ccccn3)C[C@@H]2C1.O=C(O)C(F)(F)F`, the “Percent Effect” value was found to be 123.8%. With `O=C(NCCCN1CCCC1)c1n[nH]c(=O)c2ccccc12` the figure was 0.5839%; with `O=C(NC1CCc2c(ccc(=O)n2CC2CC2)C1)c1ccsc1` (stereo not given), 1.111%.

For `O=C(O)C(F)(F)F.O=C(c1ccncc1)N1CCCC2(COCCN(c3ccccc3)C2)C1` (stereo not given), the “Percent Effect” value is given as 3.35%. For the compound `CN1CC2(CCN(CCOCCO)CC2)CC(c2ccccc2)C1=O` (stereo not given), the “Percent Effect” value is on record as -8.792%. Take `Cc1cc(CNCC2Cn3nnc(C)c3CO2)oc1C.O=C(O)C(F)(F)F` (stereo not given): the “Percent Effect” value is given as -14.18%. With `O=C(C1CCCC1)N1CCn2c(nnc2C2CCCNC2)C1` (stereo not given), the “Percent Effect” value turned out to be 107.7%. For the compound `CCC(NC(=O)NCC(=O)Nc1ccc(F)cc1)c1ccncc1` (stereo not given), the “Percent Effect” value turned out to be 13.9%. In the case of `Fc1ccccc1CN1CCC(c2noc(-c3ccccn3)n2)CC1`, the “Percent Effect” value is 178%. The result for `O=C(O)c1cc(-c2ccoc2)cc(S(=O)(=O)NCc2ccccn2)c1` reads 3.348%; that for `CCc1nnc(SCC(=O)Nc2cc(C(C)(C)C)nn2C)[nH]1`, -3.815%. In the case of `O=C(NCc1nc(NC2CCCC2)c2cc(Cl)ccc2n1)c1ccoc1`, the “Percent Effect” value turned out to be 13.57%. In the case of `COCCN(C)CCN1CC2(CCN(C3CCOC3)CC2)OC1=O` (stereo not given), the “Percent Effect” value is on record as -5.724%. In the case of `CCc1cnc(CN(C)C2CCN(CCc3cccs3)C2)o1` (stereo not given), the “Percent Effect” value is 3.074%. The result for `CC(C)Cc1nc(COc2ccc(N(C)C(N)=O)cc2)no1` reads -36.1%; that for `COc1c(CNCc2ccc(CN3CCOCC3)cc2)c(C)nn1C`, -11.29%.

In the case of `CSCCCN1CCn2nc(CNC(C)=O)cc2C1`, the “Percent Effect” value is on record as -21.5%. With `c1ccc(-c2nnc([C@H]3CCN(C4CCOCC4)C3)o2)cc1` the figure was -19.45%. The result for `CC(C)C1CN(C(=O)c2ccc(C(N)=O)cc2)CCS1` (stereo not given) reads 0.1325%.

On to `CCc1nnc2n1CCN(C(=O)COCCc1ccccc1)C2`, for which the “Percent Effect” value was determined as -3.602%.

On to `Cn1cccc1C(=O)NS(=O)(=O)c1cnn(-c2ccccc2F)c1`, for which the “Percent Effect” value was -15.01%. `CC(C)c1ccc(NC2CCCN(Cc3ccncc3)C2)cc1` (stereo not given): the “Percent Effect” value is reported as -12.89%. With `O=C(NCc1nc(C2CC2)no1)N1CCOC(c2ccccc2F)C1` (stereo not given) the figure was 3.199%; with `CN1CCN(CC(=O)NCc2ccco2)Cc2ccccc21`, -30.17%; with `Cc1noc(C)c1CCC(=O)Nc1ccn(C)n1`, 102.9%. The result for `COCCN1C(=O)CCC12CCCN(C(=O)CC1CC1)CC2` (stereo not given) reads 103.4%; that for `COc1ncc(NS(=O)(=O)c2ccc(OC)c(C)c2)c(OC)n1`, -43.62%; that for `Cc1nn(C)c2nc(-c3ccccn3)nc(NC[C@@H]3CCCO3)c12`, -8.15%. The result for `CCc1ccc(CCC(=O)N2CCC(=O)Nc3cccnc32)cc1` reads -4.556%; that for `N#Cc1c(F)cccc1N1CCC(NS(=O)(=O)c2cccs2)CC1`, -19.03%; that for `CS(=O)(=O)N1CCC2(CC1)CN(CC1CC1)CC21CCNC1=O.O=C(O)C(F)(F)F` (stereo not given), -40.94%. Regarding `COCCN1CCC(NC(=O)C(C)C)CC1`, the “Percent Effect” value is -12.29%.

As for `O=C(NCc1ccccc1CN1CCCC1=O)Nc1nccs1`, the “Percent Effect” value is -2.659%. Take `CN1CCC(N(C)C[C@H]2CC[C@@H](Cc3cccc(CO)c3)O2)CC1`: the “Percent Effect” value was -29.03%.

On to `O=C(NCCNc1cccnc1)C(c1cccnc1)N1CCCC1` (stereo not given), for which the “Percent Effect” value stood at -8.824%. For `Cc1nnc(N2CCC(CN(C)C(C)C)CC2)c(C#N)c1C`, the “Percent Effect” value was 6.063%.

On to `N#Cc1ccc(OCCN2CCc3c(ncn3C3CC3)C2)cc1`, for which the “Percent Effect” value is given as 2.68%. Turning to `N#Cc1cc(NC(=O)c2ccccc2)ccc1N1CCC(O)CC1`, the “Percent Effect” value is 8.386%. Regarding `Cn1cc(N2CCC(NC(=O)c3ccccc3F)C2=O)cn1` (stereo not given), the “Percent Effect” value is recorded as 1.627%. With `COCc1nc2ncc3c(=O)n(-c4ccccc4OC)ccc3n2n1` the figure was 126.9%; with `CS(=O)(=O)N1CC2(CCCN2Cc2ccc(Cl)cc2)Cc2ccccc21` (stereo not given), 113.6%. With `CC1=CC(C)(C)N(CN2C(=O)c3ccccc3C2=O)c2ccccc21` the figure was -12.76%. With `O=S1(=O)CCC(N(Cc2nc(-c3ccccn3)no2)Cc2cccs2)C1` (stereo not given) the figure was 124.4%; with `Cn1cc(CCCNC(=O)NC2CCN(c3ccccc3)C2=O)cn1` (stereo not given), 20.77%; with `COc1ccc(OC)c(C(O)CN2CC(n3cccn3)C2)c1` (stereo not given), -4.387%. Take `c1cc2ccc(N3CCN(Cc4ccc5c(c4)OCO5)CC3)nc2[nH]1`: the “Percent Effect” value is -12.23%.

Regarding `OCc1ccc(-c2nccn2CCC2=CCCCC2)o1`, the “Percent Effect” value was -8.705%. With `O=C(N1CCCC1)N1CCOCC2(CCN(Cc3cccs3)C2)C1.O=C(O)C(F)(F)F` (stereo not given) the figure was 119.1%; with `Cc1noc(CN(C)Cc2ccc3c(c2)OCO3)n1`, 95.73%; with `CN(CC(=O)N(C)C)Cc1ccc(C#N)cc1F`, -6.679%. The result for `Cc1nn(CC(=O)N2CCN(Cc3cn(C)nc3C)CC2)cc1Br` reads 147.4%.
